{"source": "PubChem BioAssay (EPA / NIEHS)", "note": "Inconclusive results are not listed. Activity calls are given as the source filed them. How the source made its calls: active means hit-call score of the fitted dose curve at least 0.9, where 1 is the maximum; inconclusive means response in the unintended direction; inactive means score below 0.9."}
{"molecular_target": "human Adrenergic, Alpha 2c Receptor (Adra2C), ADRA2C (gene 152) (UniProt P18825)", "sequence (P18825 whole entry, looked up)": "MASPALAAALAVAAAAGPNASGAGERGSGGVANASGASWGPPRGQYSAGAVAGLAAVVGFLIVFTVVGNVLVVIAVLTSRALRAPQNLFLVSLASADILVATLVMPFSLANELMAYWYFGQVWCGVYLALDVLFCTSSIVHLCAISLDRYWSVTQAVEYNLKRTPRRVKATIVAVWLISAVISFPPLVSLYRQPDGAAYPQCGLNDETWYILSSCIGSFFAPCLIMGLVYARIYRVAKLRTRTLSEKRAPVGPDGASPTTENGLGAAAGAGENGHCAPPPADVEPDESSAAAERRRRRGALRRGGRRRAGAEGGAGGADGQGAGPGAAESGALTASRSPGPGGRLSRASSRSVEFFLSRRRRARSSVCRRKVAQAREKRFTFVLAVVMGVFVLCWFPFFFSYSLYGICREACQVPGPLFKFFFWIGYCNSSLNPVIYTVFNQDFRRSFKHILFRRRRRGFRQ", "assay": "NVS_GPCR_hAdra2C: NovaScreen (NVS) G Protein-Coupled Receptor Assay for human Adrenergic, Alpha 2c Receptor (Adra2C) (AID 2283259)", "outline": "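Radioligand binding on Sf9-expressed receptor membranes, 1 h after chemical dosing, filter-based scintillation read-out. Loss of binding fitted positively versus DMSO; primary duplicate screen at 25 uM, actives retested in concentration series.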"}
{"smiles": "CCc1cnc(C2=NC(C)(C(C)C)C(=O)N2)c(C(=O)O)c1", "note": "(stereo not given)", "outcome": "inactive"}
{"smiles": "C[N+]1(C)CCCCC1", "outcome": "inactive"}
{"smiles": "CC[C@H](C)[C@H]1O[C@]2(C=C[C@@H]1C)C[C@@H]1C[C@@H](C/C=C(\\C)[C@@H](O[C@H]3C[C@H](OC)[C@@H](O[C@H]4C[C@H](OC)[C@@H](NC)[C@H](C)O4)[C@H](C)O3)[C@@H](C)/C=C/C=C3\\CO[C@@H]4[C@H](O)C(C)=C[C@@H](C(=O)O1)[C@]34O)O2", "AC50": "10.7 µM (active)"}
{"molecular_target": "Type-1 angiotensin II receptor (Homo sapiens) (UniProt P30556)", "sequence (P30556 whole entry, looked up)": "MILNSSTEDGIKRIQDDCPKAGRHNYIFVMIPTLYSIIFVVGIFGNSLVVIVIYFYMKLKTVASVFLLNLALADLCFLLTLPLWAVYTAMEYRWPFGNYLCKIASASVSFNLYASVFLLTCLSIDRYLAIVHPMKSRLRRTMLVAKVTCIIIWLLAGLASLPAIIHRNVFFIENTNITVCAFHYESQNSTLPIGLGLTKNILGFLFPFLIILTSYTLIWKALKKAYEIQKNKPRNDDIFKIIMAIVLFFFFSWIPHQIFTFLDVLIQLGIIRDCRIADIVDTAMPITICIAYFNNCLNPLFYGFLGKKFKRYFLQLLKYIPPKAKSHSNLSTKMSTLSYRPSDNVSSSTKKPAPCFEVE", "assay": "NVS_GPCR_hAT1: NovaScreen (NVS) G Protein-Coupled Receptor Assay for human Angiotensin II receptor type 1 (AT1) (AID 2283263)", "outline": "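Membranes from KAN-TS cells; radioligand competitive displacement, 3 h, filtration and scintillation counting. Single-point duplicate screen at 25 uM, then concentration-response up to 50 uM for hits; loss of signal fitted versus DMSO.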"}
{"smiles": "CCCOc1nn(C(=O)NS(=O)(=O)c2ccccc2C(=O)OC)c(=O)n1C", "outcome": "inactive"}
{"smiles": "N#CSCSC#N", "AC50": "14.9 µM (active)"}
{"smiles": "COc1cc(OC)nc(Sc2cccc(Cl)c2C(=O)O)n1", "outcome": "inactive"}
{"smiles": "CCOP(=O)(OCC)Oc1cc(C)nc(C(C)C)n1", "outcome": "inactive"}
{"smiles": "CCCSP(=O)(OCC)Oc1ccc(Br)cc1Cl", "note": "(stereo not given)", "outcome": "inactive"}
{"smiles": "CCOP(=S)(OCC)Oc1cc(C)nc(C(C)C)n1", "outcome": "inactive"}
{"smiles": "CC[C@H](C)[C@H]1O[C@]2(C=C[C@@H]1C)C[C@@H]1C[C@@H](C/C=C(\\C)[C@@H](O[C@H]3C[C@H](OC)[C@@H](O[C@H]4C[C@H](OC)[C@@H](NC)[C@H](C)O4)[C@H](C)O3)[C@@H](C)/C=C/C=C3\\CO[C@@H]4[C@H](O)C(C)=C[C@@H](C(=O)O1)[C@]34O)O2", "AC50": "17 µM (active)"}
{"smiles": "COP(=O)(OC)OC(Br)C(Cl)(Cl)Br", "note": "(stereo not given)", "AC50": "13.5 µM (active)"}
{"molecular_target": "human Dopamine Receptor D2 (DRD2), DRD2 (gene 1813) (UniProt P14416)", "sequence (P14416 whole entry, looked up)": "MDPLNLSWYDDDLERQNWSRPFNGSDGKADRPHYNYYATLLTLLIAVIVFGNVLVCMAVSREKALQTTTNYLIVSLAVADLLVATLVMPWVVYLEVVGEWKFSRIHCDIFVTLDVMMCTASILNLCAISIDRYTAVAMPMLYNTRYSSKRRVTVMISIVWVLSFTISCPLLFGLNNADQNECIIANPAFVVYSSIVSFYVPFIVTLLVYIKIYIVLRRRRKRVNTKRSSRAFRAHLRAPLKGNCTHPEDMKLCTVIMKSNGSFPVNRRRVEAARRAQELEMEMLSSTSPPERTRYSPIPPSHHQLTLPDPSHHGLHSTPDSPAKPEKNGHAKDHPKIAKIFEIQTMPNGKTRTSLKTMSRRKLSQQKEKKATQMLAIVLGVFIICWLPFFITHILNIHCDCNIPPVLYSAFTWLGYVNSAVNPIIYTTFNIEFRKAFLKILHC", "assay": "NVS_GPCR_hDRD2s: NovaScreen (NVS) G Protein-Coupled Receptor Assay for human Dopamine Receptor D2 (DRD2) (AID 2283266)", "outline": "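Radioligand displacement used human DRD2 membranes extracted from CHO cells and was read by filter-based scintillation counting after 1.5 hours. Primary screening was in duplicate at 25 uM. Loss of signal versus DMSO was fitted, with concentration series in follow-up.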"}
{"smiles": "S=C1NCCN1", "outcome": "inactive"}
{"smiles": "CN(C)C(=O)Nc1cccc(C(F)(F)F)c1", "outcome": "inactive"}
{"smiles": "O=C(O)c1cc(Oc2ccc(C(F)(F)F)cc2Cl)ccc1[N+](=O)[O-]", "outcome": "inactive"}
{"smiles": "CC[C@H](C)[C@H]1O[C@]2(C=C[C@@H]1C)C[C@@H]1C[C@@H](C/C=C(\\C)[C@@H](O[C@H]3C[C@H](OC)[C@@H](O[C@H]4C[C@H](OC)[C@@H](NC)[C@H](C)O4)[C@H](C)O3)[C@@H](C)/C=C/C=C3\\CO[C@@H]4[C@H](O)C(C)=C[C@@H](C(=O)O1)[C@]34O)O2", "AC50": "25 µM (active)"}
